Measurements from PubChem BioAssay (NCI).
“And” between values parts separate entries of the source, which are not always exact repeats. Identical values can stand only once. This is part of a sample that, as a whole, favours compounds with a hit. Of some 79,000 tested, about 15% had one in any assay. Some compounds were tested as several samples or in several runs, with calls that do not always agree. The source made the active and inactive calls. No stated cut-off is given here; in the data, active means growth inhibition above about 70%; inactive means the rest.

How the values were obtained:
[1] = NCI Yeast Anticancer Drug Screen. Data for the rad50 strain (AID 155);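 further: 0% = growth of vehicle-only cultures of the same strain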; conditions: S. cerevisiae rad50 strain growth inhibition, stronger effect = higher value
Procedure, shortened: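 DNA repair mutant yeast, compound exposure, growth read-out; inhibition is taken relative to vehicle.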

[2] = NCI Yeast Anticancer Drug Screen. Data for the mec2-1 strain (AID 157); conditions: S. cerevisiae mec2-1 strain, stronger effect = higher value
Procedure, shortened: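 mec2-1 yeast strain, carrying an alteration in DNA damage repair or cell cycle control, was exposed to compounds; growth inhibition was measured relative to vehicle-treated controls.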

[3] = NCI Yeast Anticancer Drug Screen. Data for the sgs1 mgt1 strain (AID 161);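 further: 0% = growth of cultures given vehicle only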; conditions: S. cerevisiae sgs1 mgt1 strain, stronger effect = higher value
Procedure, shortened: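 Percent growth inhibition was derived by comparing compound-exposed mutant yeast with vehicle-exposed cultures. The strain carries alterations in DNA damage repair.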

[4] = NCI Yeast Anticancer Drug Screen. Data for the cln2 rad14 strain (AID 165);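 further: 0% = growth equal to vehicle treated cultures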; conditions: S. cerevisiae cln2 rad14 strain, stronger effect = higher value
Procedure, shortened: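 Yeast carrying cln2 and rad14 alterations (cell cycle control and DNA damage repair) were exposed to compounds. Growth inhibition was measured against vehicle-treated controls.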

[5] = NCI Yeast Anticancer Drug Screen. Data for the bub3 strain (AID 167); conditions: S. cerevisiae bub3 mutant strain, stronger effect = higher value
Procedure, shortened: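 In this screen, a yeast mutant lacking normal mitotic checkpoint function is challenged with compound. Relative growth versus vehicle gives the inhibition value.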

[6] = NCI Yeast Anticancer Drug Screen. Data for the mlh1 rad18 strain (AID 175); conditions: S. cerevisiae mlh1 rad18 strain growth inhibition, stronger effect = higher value
Procedure, shortened: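 Growth inhibition of the yeast strain was measured after compound exposure and expressed relative to vehicle-treated controls. The strain carries defined defects in DNA damage repair.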

[7] = at 5.0 µM (retest, dose inferred, filed as 0.5)
[8] = at 50.0 µM (retest, dose inferred, filed as 5.0)

Measured: growth inhibition

c1ccc(-c2ccccn2)nc1
82.5% (active) and 64.2% (inactive): [5]; at 50.0 µM
active: [1]; [8] 76% and 90% | [1]; at 50.0 µM 79.8% and 81.1% | [3]; [8] 74% and 75% | [5]; [8] 87% and 86% | [6]; [8] 85% and 84%
inactive: [1]; [7] -4% and 2% | [2]; [7] 0% and 1% | [2]; [8] 53% and 61% | [3]; [7] 8% and -2% | [4]; [7] 4% and -5% | [4]; [8] 61% and 51% | [4]; at 50.0 µM 29.1% and 21.4% | [5]; [7] -23% and 0% | [6]; [7] -3% and 2%
66% (inactive) and 77.8% (active): [3]; at 50.0 µM
68% (inactive) and 75.9% (active): [6]; at 50.0 µM
70.9% (active) and 55.6% (inactive): [2]; at 50.0 µM

Cc1cc[n+](C2=C(Nc3ccc(Cl)cc3Cl)C(=O)c3ccccc3C2=O)cc1
inactive: [1]; [7] 41% | [2]; [7] -1% | [2]; [8] 58% | [2]; at 50.0 µM 61.5% | [3]; [7] 1% | [3]; [8] 59% | [3]; at 50.0 µM 66.4% | [4]; [7] 4% | [4]; [8] 39% | [4]; at 50.0 µM 40.2% | [5]; [7] 5% | [5]; at 50.0 µM 61.1% | [6]; [7] 4% | [6]; [8] 58%
active: [1]; [8] 90% | [1]; at 50.0 µM 92.3% | [5]; [8] 78% | [6]; at 50.0 µM 81%

C[C@]12Cc3conc3C(O)=C1CC[C@@H]1C2CC[C@@]2(C)C1CC[C@@H]2O (some centres undefined)
active: [1]; at 50.0 µM 81.3% | [5]; at 50.0 µM 71.2% | [6]; at 50.0 µM 78.2%
inactive: [1]; [7] 2% | [1]; [8] 5% | [2]; [7] 0% | [2]; [8] 0% | [2]; at 50.0 µM 63.5% | [3]; [7] 1% | [3]; [8] 35% | [3]; at 50.0 µM 57.1% | [4]; [7] 1% | [4]; [8] 24% | [4]; at 50.0 µM 55.2% | [5]; [7] -49% | [5]; [8] 3% | [6]; [7] -1% | [6]; [8] 15%

ClCCN(CCCl)B(N(CCCl)CCCl)N(CCCl)CCCl
inactive: [1]; [7] -1% | [1]; [8] -6% | [2]; [7] -23% | [2]; [8] 0% | [3]; [7] -11% | [3]; [8] 10% | [4]; [7] 0% | [4]; [8] -2% | [5]; [7] 3% | [5]; [8] -6% | [6]; [7] -13% | [6]; [8] -26%
active: [1]; at 50.0 µM 98.8% | [2]; at 50.0 µM 99.3% | [3]; at 50.0 µM 99.1% | [4]; at 50.0 µM 99.2% | [5]; at 50.0 µM 98.8% | [6]; at 50.0 µM 99.3%

CC(=O)[O][Hg][c]1ccccc1N
inactive: [1]; [7] 36% | [1]; [8] 60% | [2]; [7] 36% | [2]; [8] 64% | [4]; [7] 46% | [6]; [7] 22% | [6]; [8] 35%
active: [1]; at 50.0 µM 91.6% | [2]; at 50.0 µM 93.8% | [3]; [7] 99% | [3]; [8] 99% | [3]; at 50.0 µM 93.7% | [4]; [8] 99% | [4]; at 50.0 µM 92% | [5]; [7] 99% | [5]; [8] 98% | [5]; at 50.0 µM 92.1% | [6]; at 50.0 µM 91.7%

CC1=C[n+]2cc(C)ccc2Sc2c1ccc1ccccc21
inactive: [1]; [7] -2% | [1]; [8] 24% | [1]; at 50.0 µM 64.3% | [2]; [7] 11% | [2]; [8] 50% | [3]; [7] -20% | [3]; [8] 10% | [4]; [7] -2% | [4]; [8] 4% | [4]; at 50.0 µM 28.8% | [5]; [7] 0% | [5]; [8] 29% | [5]; at 50.0 µM 66.9% | [6]; [7] -1% | [6]; [8] 30%
active: [2]; at 50.0 µM 74.7% | [3]; at 50.0 µM 80.5% | [6]; at 50.0 µM 79.5%

O=[N+]([O-])c1cc([N+](=O)[O-])c(Cl)cc1F
active: [1]; [7] 99% | [1]; [8] 99% | [1]; at 50.0 µM 81% | [2]; [7] 99% | [2]; [8] 99% | [3]; [7] 99% | [3]; [8] 99% | [3]; at 50.0 µM 78.2% | [4]; [7] 98% | [4]; [8] 99% | [5]; [7] 99% | [5]; [8] 99% | [5]; at 50.0 µM 87.5% | [6]; [7] 99% | [6]; [8] 99% | [6]; at 50.0 µM 98.6%
inactive: [2]; at 50.0 µM 59.7% | [4]; at 50.0 µM -3.25%

CC(=O)Nc1ccc(/C=N/N=C(/N)N[N+](=O)[O-])cc1
inactive: [1]; [7] -7% | [1]; [8] -1% | [1]; at 50.0 µM 61.5% | [2]; [7] -7% | [2]; [8] -2% | [2]; at 50.0 µM 63.8% | [3]; [7] -5% | [3]; [8] -1% | [3]; at 50.0 µM 52.9% | [4]; [7] -1% | [4]; [8] 1% | [5]; [7] -2% | [5]; [8] -6% | [6]; [7] 1% | [6]; [8] -9%
active: [4]; at 50.0 µM 83.8% | [5]; at 50.0 µM 71.5% | [6]; at 50.0 µM 81.3%
